# Experimental data as given in publication PMC7862700, “An all-to-all approach to the identification of sequence-specific readers for epigenetic DNA modifications on cytosine”.
# Tests used:
# Test in all cases: DAPPL (digital affinity profiling via proximity ligation, sequencing); 10 mM Tris-HCl pH 7.5, 50 mM NaCl, 1 mM DTT, 4% glycerol, room temperature, 30 min; GST-TFs on glutathione beads, 16-mer random dsDNA library, 0.1% formaldehyde crosslink after washing; high values mean tight binding
# FEV = target: T1, FEV (Homo sapiens, UniProt Q99581 1-238); conditions: protein: recombinant; tags: N-terminal GST; dsDNA, one strand shown
# T1 sequence: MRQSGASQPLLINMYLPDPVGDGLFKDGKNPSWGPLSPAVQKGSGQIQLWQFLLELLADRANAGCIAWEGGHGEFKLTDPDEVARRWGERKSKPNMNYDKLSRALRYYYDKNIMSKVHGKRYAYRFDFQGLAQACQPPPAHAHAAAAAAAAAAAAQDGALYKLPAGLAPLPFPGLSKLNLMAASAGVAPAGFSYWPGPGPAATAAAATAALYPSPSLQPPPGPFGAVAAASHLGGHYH
# Procedure, shortened: (§1)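 After expression in yeast as GST fusions, human transcription factors were bound to glutathione beads, DNA-barcoded and mixed with a tag-only sample. The pools were incubated with 200 nmole of a 16-mer random double-stranded DNA library in Tris/NaCl/DTT/glycerol buffer (30 min, room temperature), washed and crosslinked with 0.1% formaldehyde. Proximity ligation with BsaI/T4 ligase ran for 1 h at 37 °C, before PCR amplification and sequencing on an Illumina NextSeq500. Binding signal is a hexamer's read frequency for a factor divided by its frequency for the tag-only sample.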
# ETV5 = ETV5 (Homo sapiens, UniProt P41161 1-510); conditions: protein: recombinant; tags: N-terminal GST; dsDNA, one strand shown
# ETV5, sequence (P41161 whole entry): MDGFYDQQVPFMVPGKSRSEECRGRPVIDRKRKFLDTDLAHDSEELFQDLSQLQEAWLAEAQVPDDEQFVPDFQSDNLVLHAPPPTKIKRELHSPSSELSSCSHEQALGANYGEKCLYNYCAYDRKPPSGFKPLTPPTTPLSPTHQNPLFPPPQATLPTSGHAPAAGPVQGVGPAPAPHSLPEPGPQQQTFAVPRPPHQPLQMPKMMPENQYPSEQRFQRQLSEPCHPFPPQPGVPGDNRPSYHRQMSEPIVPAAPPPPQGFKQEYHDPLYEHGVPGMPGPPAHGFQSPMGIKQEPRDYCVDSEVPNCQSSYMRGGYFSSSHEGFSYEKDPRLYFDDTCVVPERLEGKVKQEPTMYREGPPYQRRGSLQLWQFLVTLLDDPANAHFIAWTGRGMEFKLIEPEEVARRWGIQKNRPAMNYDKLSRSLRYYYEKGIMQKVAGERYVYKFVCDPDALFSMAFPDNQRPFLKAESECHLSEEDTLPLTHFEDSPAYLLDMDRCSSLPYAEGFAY
# Procedure, shortened: as §1
# HSF1 = HSF1 (Homo sapiens, UniProt Q00613 1-529); conditions: protein: recombinant; tags: N-terminal GST; chain copies: 3; dsDNA, one strand shown
# HSF1, sequence (Q00613 whole entry): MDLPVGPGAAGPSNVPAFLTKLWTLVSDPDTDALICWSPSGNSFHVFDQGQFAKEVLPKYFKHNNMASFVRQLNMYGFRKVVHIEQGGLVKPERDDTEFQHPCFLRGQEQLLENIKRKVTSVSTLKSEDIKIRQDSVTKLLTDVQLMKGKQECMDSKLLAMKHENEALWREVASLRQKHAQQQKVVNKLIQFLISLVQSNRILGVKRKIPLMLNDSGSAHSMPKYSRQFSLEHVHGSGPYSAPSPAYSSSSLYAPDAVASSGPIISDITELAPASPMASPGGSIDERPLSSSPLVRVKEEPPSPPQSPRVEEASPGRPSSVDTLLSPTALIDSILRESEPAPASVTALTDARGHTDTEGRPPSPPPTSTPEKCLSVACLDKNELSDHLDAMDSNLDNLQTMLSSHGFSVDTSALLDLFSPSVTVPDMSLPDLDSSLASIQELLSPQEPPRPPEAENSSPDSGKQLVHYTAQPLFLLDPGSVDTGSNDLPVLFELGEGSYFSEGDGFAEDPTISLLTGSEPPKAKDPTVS
# Procedure, shortened: as §1
# SPIC = target: T2, SPIC (Homo sapiens, UniProt Q8N5J4 1-248); conditions: protein: recombinant; tags: N-terminal GST; dsDNA, one strand shown
# T2 sequence: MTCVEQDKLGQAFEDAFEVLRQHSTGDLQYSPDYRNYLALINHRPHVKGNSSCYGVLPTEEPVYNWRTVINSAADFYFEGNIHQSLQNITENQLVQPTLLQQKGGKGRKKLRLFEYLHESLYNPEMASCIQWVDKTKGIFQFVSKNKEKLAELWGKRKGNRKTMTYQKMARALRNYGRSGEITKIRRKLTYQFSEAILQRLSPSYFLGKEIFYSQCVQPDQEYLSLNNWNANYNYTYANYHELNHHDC
# Procedure, shortened: as §1
# ELF4 = ELF4 (Homo sapiens, UniProt Q99607 1-663); conditions: protein: recombinant; tags: N-terminal GST; dsDNA, one strand shown
# ELF4, sequence (Q99607 whole entry): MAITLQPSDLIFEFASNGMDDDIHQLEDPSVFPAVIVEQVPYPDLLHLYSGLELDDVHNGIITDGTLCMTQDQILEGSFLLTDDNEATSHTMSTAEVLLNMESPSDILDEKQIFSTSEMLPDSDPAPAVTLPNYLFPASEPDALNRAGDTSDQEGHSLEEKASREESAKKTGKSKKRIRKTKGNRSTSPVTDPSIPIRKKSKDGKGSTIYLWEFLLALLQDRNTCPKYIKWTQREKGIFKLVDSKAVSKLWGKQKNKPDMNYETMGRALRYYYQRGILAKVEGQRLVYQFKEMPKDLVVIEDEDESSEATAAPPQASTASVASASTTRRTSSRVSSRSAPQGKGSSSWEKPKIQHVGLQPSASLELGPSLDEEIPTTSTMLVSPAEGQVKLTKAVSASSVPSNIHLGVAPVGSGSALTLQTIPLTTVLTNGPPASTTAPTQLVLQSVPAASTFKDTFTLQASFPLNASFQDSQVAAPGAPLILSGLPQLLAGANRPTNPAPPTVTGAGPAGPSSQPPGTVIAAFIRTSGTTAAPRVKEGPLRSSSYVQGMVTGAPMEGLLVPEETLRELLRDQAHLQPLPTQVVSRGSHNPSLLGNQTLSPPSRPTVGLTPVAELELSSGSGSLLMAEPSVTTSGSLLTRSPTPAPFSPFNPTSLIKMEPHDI
# Procedure, shortened: as §1
# ELK4 = target: T3, ELK4 (Homo sapiens, UniProt P28324-2 1-405); conditions: protein: recombinant; tags: N-terminal GST; dsDNA, one strand shown
# T3 sequence: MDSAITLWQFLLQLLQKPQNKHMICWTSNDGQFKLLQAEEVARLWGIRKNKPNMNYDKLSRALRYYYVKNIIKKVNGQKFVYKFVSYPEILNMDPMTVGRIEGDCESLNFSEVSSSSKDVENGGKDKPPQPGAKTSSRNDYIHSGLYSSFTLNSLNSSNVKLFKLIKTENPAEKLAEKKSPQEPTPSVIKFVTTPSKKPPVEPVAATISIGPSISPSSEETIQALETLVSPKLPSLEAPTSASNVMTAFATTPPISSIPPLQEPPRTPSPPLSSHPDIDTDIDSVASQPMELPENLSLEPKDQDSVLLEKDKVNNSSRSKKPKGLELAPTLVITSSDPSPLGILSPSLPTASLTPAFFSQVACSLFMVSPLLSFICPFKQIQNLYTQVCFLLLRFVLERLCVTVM
# Procedure, shortened: as §1
# ETV2 = target: T4, ETV2 (Homo sapiens, UniProt O00321 1-342); conditions: protein: recombinant; tags: N-terminal GST; dsDNA, one strand shown
# T4 sequence: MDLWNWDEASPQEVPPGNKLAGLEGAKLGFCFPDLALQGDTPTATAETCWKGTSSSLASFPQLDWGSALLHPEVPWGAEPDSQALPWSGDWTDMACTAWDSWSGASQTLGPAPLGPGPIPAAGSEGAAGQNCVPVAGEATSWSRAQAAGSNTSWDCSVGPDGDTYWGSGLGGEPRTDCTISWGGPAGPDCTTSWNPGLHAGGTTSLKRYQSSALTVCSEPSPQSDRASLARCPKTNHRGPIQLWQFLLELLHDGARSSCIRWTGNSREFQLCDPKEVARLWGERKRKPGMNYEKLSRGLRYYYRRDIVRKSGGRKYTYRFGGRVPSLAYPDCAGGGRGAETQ
# Procedure, shortened: as §1
# ELF3 = target: T5, ELF3 (Homo sapiens, UniProt P78545 1-371); conditions: protein: recombinant; tags: N-terminal GST; dsDNA, one strand shown
# T5 sequence: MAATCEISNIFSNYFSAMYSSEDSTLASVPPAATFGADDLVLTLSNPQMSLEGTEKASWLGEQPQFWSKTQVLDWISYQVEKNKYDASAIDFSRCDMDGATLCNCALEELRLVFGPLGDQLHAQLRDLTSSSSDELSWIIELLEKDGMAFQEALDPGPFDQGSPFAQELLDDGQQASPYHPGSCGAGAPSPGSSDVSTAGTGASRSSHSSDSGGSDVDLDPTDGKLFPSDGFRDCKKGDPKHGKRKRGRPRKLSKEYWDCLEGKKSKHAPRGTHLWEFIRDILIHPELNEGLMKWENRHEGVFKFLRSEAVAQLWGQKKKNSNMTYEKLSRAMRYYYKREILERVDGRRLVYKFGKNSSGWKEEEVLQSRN
# Procedure, shortened: as §1
# ETV1 = ETV1 (Homo sapiens, UniProt P50549 1-477); conditions: protein: recombinant; tags: N-terminal GST; dsDNA, one strand shown
# ETV1, sequence (P50549 whole entry): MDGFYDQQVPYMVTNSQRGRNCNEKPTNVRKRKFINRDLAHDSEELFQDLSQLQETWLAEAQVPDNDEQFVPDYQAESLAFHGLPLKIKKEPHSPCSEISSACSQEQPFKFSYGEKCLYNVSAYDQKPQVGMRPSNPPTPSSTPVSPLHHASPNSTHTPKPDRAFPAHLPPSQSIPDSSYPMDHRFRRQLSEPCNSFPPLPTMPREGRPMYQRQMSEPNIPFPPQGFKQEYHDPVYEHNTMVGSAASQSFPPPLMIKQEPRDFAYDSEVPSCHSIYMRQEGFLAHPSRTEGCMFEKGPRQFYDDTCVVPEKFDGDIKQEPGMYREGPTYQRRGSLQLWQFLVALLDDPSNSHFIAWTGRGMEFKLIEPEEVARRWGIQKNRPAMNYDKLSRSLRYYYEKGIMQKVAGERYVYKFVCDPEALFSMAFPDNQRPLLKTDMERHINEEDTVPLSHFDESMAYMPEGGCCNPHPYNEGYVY
# Procedure, shortened: as §1
sequence,measurement,setting,value
CGCTAG,binding signal,FEV,"1.06 fold enrichment (6-mer frequency, TF over GST control)"
same,binding signal,ETV5,"1.02 fold enrichment (6-mer frequency, TF over GST control)"
same,binding signal,HSF1,"1.29 fold enrichment (6-mer frequency, TF over GST control)"
same,binding signal,SPIC,"1.03 fold enrichment (6-mer frequency, TF over GST control)"
same,binding signal,ELF4,"1.11 fold enrichment (6-mer frequency, TF over GST control)"
same,binding signal,ELK4,"1.09 fold enrichment (6-mer frequency, TF over GST control)"
same,binding signal,ETV2,"1.19 fold enrichment (6-mer frequency, TF over GST control)"
same,binding signal,ELF3,"1.01 fold enrichment (6-mer frequency, TF over GST control)"
same,binding signal,ETV1,"1.03 fold enrichment (6-mer frequency, TF over GST control)"
